Assay results: PubChem BioAssay (NCI)
The panel holds about 79,000 compounds, 15% with a hit somewhere; the sample as a whole holds those more often. Cut-off read from the data, not from the text of the source: active = growth inhibition above about 70%; inactive = the rest.

Key:
[1] = NCI Yeast Anticancer Drug Screen. Data for the rad50 strain (AID 155);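 note: 0% = growth of vehicle-only cultures of the same strain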; details: S. cerevisiae rad50 strain growth inhibition; at 50.0 µM; active compounds read high
Procedure, shortened: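 Cells are treated with compound, grown, and their growth is then scored against vehicle-only cultures of the same repair-deficient yeast strain.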

[2] = NCI Yeast Anticancer Drug Screen. Data for the mec2-1 strain (AID 157); details: S. cerevisiae mec2-1 strain, at 50.0 µM, active compounds read high
Procedure, shortened: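 Mutant yeast (mec2-1) grown with compound; growth inhibition relative to vehicle control reported.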

[3] = NCI Yeast Anticancer Drug Screen. Data for the sgs1 mgt1 strain (AID 161);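 note: 0% = growth of cultures given vehicle only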; details: S. cerevisiae sgs1 mgt1 strain, at 50.0 µM, active compounds read high
Procedure, shortened: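 Compounds are added to genetically altered yeast, and growth is compared with cultures given vehicle alone to give percent inhibition.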

[4] = NCI Yeast Anticancer Drug Screen. Data for the cln2 rad14 strain (AID 165);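 note: 0% = growth equal to vehicle treated cultures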; details: S. cerevisiae cln2 rad14 strain, at 50.0 µM, active compounds read high
Procedure, shortened: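 Readout is yeast growth inhibition versus vehicle-treated controls, using a strain with cln2 and rad14 alterations exposed to compound.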

[5] = NCI Yeast Anticancer Drug Screen. Data for the bub3 strain (AID 167); details: S. cerevisiae bub3 mutant strain, at 50.0 µM, active compounds read high
Procedure, shortened: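 Part of a panel of yeast mutants defective in DNA damage repair or cell cycle regulation. Each strain is grown with compound, and inhibition is calculated relative to solvent-treated cultures.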

[6] = NCI Yeast Anticancer Drug Screen. Data for the mlh1 rad18 strain (AID 175); details: S. cerevisiae mlh1 rad18 strain growth inhibition; at 50.0 µM; active compounds read high
Procedure, shortened: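 Genetically defined yeast (DNA repair-deficient) exposed to compounds; growth inhibition determined relative to vehicle.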

Measured: growth inhibition

COC1(OC)CCCCCCCCC(OC)(OC)CCCCCCCC1
inactive: [1] 7.5% | [2] -18.4% | [3] -10.4% | [4] 13% | [5] 16.2% | [6] -8.2%

N#CCSCC(N)C(=O)O (stereo not given)
inactive: [1] -11.1% | [2] -15.2% | [3] -1.1% | [4] -6.75% | [5] -19.6% | [6] -4.8%

COc1ccc(C2c3cc4c(cc3OC(C)(O)C2C)OCO4)c(OC)c1OC (stereo not given)
inactive: [1] 3.45% | [2] 5.7% | [3] -1.4% | [4] -9.25% | [5] -5.1% | [6] 18.9%

COc1cccc(C2c3cc4c(cc3OC(NNC(N)=O)C2C)OCO4)c1O (stereo not given)
inactive: [1] -12.8% | [2] -8.6% | [3] 2.55% | [4] 9.9% | [5] -2.75% | [6] -7.35%

CCCCC(CC)CN(CC(CC)CCCC)C(=O)C(C)OC(=O)C(CC)CCCC (stereo not given)
inactive: [1] 3.7% | [2] 6.1% | [3] 18% | [4] -4.3% | [5] 14.8% | [6] 16.9%

CC(=O)NNC(=S)/N=C\c1c(O)[nH]c(=O)[nH]c1=O
inactive: [1] -23.1% | [2] -30.1% | [3] -15.4% | [4] -0.6% | [5] -4% | [6] -9.85%

COc1cc(C2c3cc4c(cc3OC(C)(N3CCCC3)C2C)OCO4)cc(OC)c1OC (stereo not given)
inactive: [1] -25.4% | [2] 6.95% | [3] -9.8% | [4] 14.2% | [5] -2.55% | [6] 0.25%

c1ccc2cc3ccccc3cc2c1
inactive: [1] 5.75% | [2] 10.7% | [3] -18.5% | [4] -42.6% | [5] -0.85% | [6] 3.7%

Cc1ccc(S(=O)(=O)OCC2(COS(=O)(=O)c3ccc(C)cc3)CCC2)cc1
inactive: [1] -7.8% | [2] -7.75% | [3] 0.25% | [4] -8.95% | [5] 16% | [6] -15%

N=C(N)SCc1cccc2ccc3cccc(CSC(=N)N)c3c12
inactive: [1] 4.05% | [2] 8.5% | [3] 17.4% | [4] -3.1% | [5] 2.6% | [6] 30.9%

Cc1cc(N=Nc2ccc(N=Nc3ccc(S(=O)(=O)O)cc3)cc2)cc(C(=O)O)c1O
inactive: [1] 12% | [2] -9.4% | [3] -2.85% | [4] -8% | [5] -19.7% | [6] 4.25%

O=C(OCN1C(=O)C2C3C=CC(C2C1=O)C1C2C(=O)N(COC(=O)C4CCCN4)C(=O)C2C31)C1CCCN1 (stereo not given)
inactive: [1] 5% | [2] -15.6% | [3] -36.6% | [4] 2.95% | [5] -42.8% | [6] -10.1%

Nc1ccccc1C(=O)Nc1ccccn1
inactive: [1] 4.05% | [2] -1.1% | [3] 0.5% | [4] 5.35% | [5] 0.45% | [6] -6.25%

C1=CC(=NN=P(c2ccccc2)(c2ccccc2)c2ccccc2)C=C1
inactive: [1] 21.7% | [2] 7.9% | [3] 20.3% | [4] 19.9% | [5] 18.7% | [6] 13.5%

CCOC(=O)/C(C)=C1\N=C(c2ccccc2)OC(=NC2CCCCC2)N1C1CCCCC1
inactive: [1] 9.95% | [2] -4.8% | [3] 0.3% | [4] 17.9% | [5] -4.55% | [6] 8.1%

COc1ccc(/C=C/[n+]2ccccc2)cc1OC
inactive: [1] -1.45% | [2] 4.85% | [3] 4.05% | [4] -14.2% | [5] 10.7% | [6] -3.85%

O=C(O)C(CO)N=Cc1nc(-c2ccccc2)oc1O (stereo not given)
inactive: [1] 0.2% | [2] 6.05% | [3] 12.4% | [4] 9.25% | [5] -6.25% | [6] -11.8%

CC1(C)CCCN1C(=O)Nc1ccc([N+](=O)[O-])cc1[N+](=O)[O-]
inactive: [1] 4.1% | [2] -7.7% | [3] 5.4% | [4] -12.6% | [5] -4.15% | [6] -14.1%

Nc1c(N2CCCCC2)c(=O)nc2[nH]/c(=C\c3ccco3)c(=O)n12
inactive: [1] 5.45% | [2] -26.1% | [3] 10.9% | [4] -21.4% | [5] 8.8% | [6] -7.6%

CC(=O)O[C@H]1CC[C@@]2(C)[C@@H](CC[C@@H]3[C@@H]2CC[C@]2(C)[C@@H](C(=O)CCC(F)(F)F)CC[C@@H]32)C1
inactive: [1] 16.9% | [2] 20.9% | [3] 33.6% | [4] 23.3% | [5] 0.15% | [6] 18.9%

NC(=S)CNC(=O)c1ccccc1
inactive: [1] -28.6% | [2] -33.1% | [3] -29.3% | [4] -9.55% | [5] -11.8% | [6] 9.6%

CC(NC(=O)NC(C)(C)C)c1ccccc1 (stereo not given)
inactive: [1] 3.05% | [2] -12.9% | [3] -5.05% | [4] -37% | [5] 5.2% | [6] 4.1%

CCCCCCCNC(=O)C(Cl)Cl
inactive: [1] 7.85% | [2] -16.8% | [3] -6.65% | [4] -2.55% | [5] 39.8% | [6] 7.4%

CSC(c1ccc(Oc2ccccc2)cc1)=[N+]1CCCCC1
inactive: [1] 47.2% | [2] 13.2% | [3] 49.4% | [4] 23.2% | [5] 53.5% | [6] 23.7%

CC(=O)OC/C=C/CN(C)C
inactive: [1] 9.3% | [2] 4.6% | [3] -7.25% | [4] 7.8% | [5] -6.2% | [6] 16.5%

Nc1nc(Nc2ccccc2)c2ncn(C3OC(CO)C(O)C3O)c2n1 (stereo not given)
inactive: [1] 12.7% | [2] 1.25% | [3] 0.25% | [4] -1.35% | [5] 3.6% | [6] -12.3%

O=C(O)CC(=O)Nc1cc([N+](=O)[O-])ccc1OCc1ccccc1
inactive: [1] -2.95% | [2] 3.6% | [3] -1.1% | [4] -14.7% | [5] 5.7% | [6] 0.85%

CCCCCCCCCCCCCCCCCC(=O)N/N=C/c1ccc(O)cc1
inactive: [1] -22.3% | [2] -12.4% | [3] -16.2% | [4] -61.2% | [5] -6.2% | [6] 1.85%

Cn1c(=Nc2ccc(Cl)cc2)sc2ccccc21
inactive: [1] -8.65% | [2] -31.2% | [3] -21.4% | [4] -36.9% | [5] 1.2% | [6] -21.9%

Cc1cccc(C(=O)c2ccc(C)cc2C)c1
inactive: [1] 17.1% | [2] 6.65% | [3] -7.55% | [4] 6.75% | [5] -0.7% | [6] 5.4%

COc1ccc(CCCC2C(=O)CC(C)OC2=O)cc1OC (stereo not given)
inactive: [1] -26.9% | [2] 3.25% | [3] 2.1% | [4] -25.8% | [5] 3.05% | [6] -0.4%

CNNCCCC(=O)NC(C)C
inactive: [1] -5.7% | [2] 6.65% | [3] 9.25% | [4] 2.75% | [5] 7.8% | [6] 7.85%

CC(=O)C(C(C)=O)[N+](=O)[O-].CC(=O)C(C(C)=O)[N+](=O)[O-].[Cu]
inactive: [1] 17.1% | [2] -2.95% | [3] -6.75% | [4] -40.5% | [5] 23.6% | [6] 10.6%

C=Cc1c(C)c(OC)cc2c1Oc1ccc(OC)c(C)c1CC2
inactive: [1] 0.75% | [2] -0.2% | [3] 19.5% | [4] 8.35% | [5] 13.8% | [6] -23.6%

CCOC(=O)C12CCC(=O)C=C1[C@@H](C)C(=O)CC2 (stereo not given in full)
inactive: [1] -20.1% | [2] -48.6% | [3] -41.1% | [4] -10.2% | [5] -34.7% | [6] -23.4%

O=c1/c(=C/c2ccc(Cl)cc2)sc2nc(-c3ccccc3)nn12
inactive: [1] 0.85% | [2] 7.75% | [3] 8.8% | [4] -6.75% | [5] -12.8% | [6] 23.6%

COC(=O)C(=O)C(C(=O)C(=O)Nc1ccc(C)cc1C)c1nc2ccc(Cl)cc2[nH]c1=O (stereo not given)
inactive: [1] 4.35% | [2] -21.6% | [3] 9.2% | [4] -23.6% | [5] -22.4% | [6] 7.45%

O=S(=O)(CCc1ccccc1)c1nc2ccccc2s1
inactive: [1] -1.5% | [2] -1.85% | [3] -2.8% | [4] -11.9% | [5] -37.5% | [6] -11.5%

O=[N+]([O-])c1ccc(S(=O)(=O)/N=C/c2ccccc2)cc1
inactive: [1] 2.2% | [2] 9.25% | [3] 8.75% | [4] 14.7% | [5] 14.4% | [6] 12.3%

COc1cccc(C2CC(C)(O)Oc3cc4c(cc32)OCO4)c1O (stereo not given)
inactive: [1] 9.15% | [2] -8.25% | [3] -9.45% | [4] 12.1% | [5] 23.3% | [6] 6.65%
